In ChEMBL document CHEMBL1201862, “PubChem BioAssay data set” (2004):

species on record: Mus musculus; test: Confirmation Concentration-Response Assay for Epigenetic Modulators.; assay type: functional

Potency, active:
CC(C)C(=O)NC(c1ccco1)c1cc(Cl)c2cccnc2c1O (centres undefined) 341 µM
CC(C)C(=O)NC(c1ccc(Cl)cc1Cl)c1ccc2cccnc2c1O (centres undefined) 73.2 µM
COc1cccc(C(=O)NC(c2ccco2)c2cc(Cl)c3cccnc3c2O)c1 (centres undefined) 77.1 µM
COc1ccc(C)cc1/N=N/c1ccc(O)c2ncccc12 77.1 µM
